Laboratory results taken from PubChem BioAssay (NCATS).
Values joined by “and” are separate entries in the source; they are usually repeats but may differ in a detail not shown here. Identical values can stand only once. Results filed as inconclusive are left out. Unmarked numbers belong to inactive results. The call rests on the fitted dose curve; in most records, active means well fitted curve in the direction sought with a large enough effect; inconclusive means small, poorly fitted or top-dose-only effect, or another doubt; inactive means no such curve, though single readings can be large or run the other way.

Assay: qHTS Assay for Identifying Gametocytocidal Compounds (AID 743244);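 further: actives lower the fluorescent signal which means gametocytes are killed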
Settings: P. falciparum 3D7 stage III-V gametocytes, alamarBlue, 72 h; max response: active compounds read low
In short: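 In this qHTS viability screen, late-stage 3D7 gametocytes are incubated with compound for 72 h, then with alamarBlue for 24 h; reduced resorufin fluorescence marks killing.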
On the % scale 0 is the no-effect control and ±100 the full control effect.

| Structure (SMILES) | max response |
| --- | --- |
| NC(=O)OCC(O)COc1ccc(Cl)cc1 (configuration not stated) | 9.36% |
| COc1ccc2cc([C@H](C)CO)ccc2c1 | 13.6% |
| C=C1C(CCl)(CCl)C2(Cl)C(Cl)C(Cl)C1(Cl)C2(Cl)Cl (configuration not stated) | -0.376% |
| Cc1cc(=O)c(C(=O)N[C@@H](C(=O)N[C@@H]2C(=O)N3C(C(=O)O)=C(CSc4nnnn4C)CS[C@H]23)c2ccc(O)cc2)c[nH]1 | -4.61% |
| CCCc1nc(C(C)(C)O)c(C(=O)OCc2oc(=O)oc2C)n1Cc1ccc(-c2ccccc2-c2nn[nH]n2)cc1 | 48.2% |
| CN[C@H](CC(C)C)C(=O)N[C@H]1C(=O)N[C@@H](CC(N)=O)C(=O)N[C@H]2C(=O)N[C@H]3C(=O)N[C@H](C(=O)N[C@@H](C(=O)O)c4cc(O)cc(O)c4-c4cc3ccc4O)[C@H](O)c3ccc(c(Cl)c3)Oc3cc2cc(c3O[C@@H]2O[C@H](CO)[C@@H](O)[C@H](O)[C@H]2O[C@H]2C[C@](C)(N)C(O)[C@H](C)O2)Oc2ccc(cc2Cl)[C@H]1O (some centres not stated) | 3.65% and -0.964% |
| CN[C@@H]1[C@H](O[C@H]2[C@H](O[C@H]3[C@H](O)[C@@H](O)[C@H](N=C(N)N)[C@@H](O)[C@@H]3N=C(N)N)O[C@@H](C)[C@]2(O)CO)O[C@@H](CO)[C@H](O)[C@H]1O | 8.75% |
| CCCCC/C=C\C/C=C\C/C=C\CCCCC(=O)O | 14.9% |
| Nc1nc2c(c(=O)[nH]1)N(C=O)C(CNc1ccc(C(=O)N[C@@H](CCC(=O)O)C(=O)O)cc1)CN2 (some centres not stated) | 8.32% |
| Cc1cc(O)c2c(c1)O[C@@]1(C)CC[C@H]3C(C)(C)CCCC34CO[C@@H]2[C@H]41 (some centres not stated) | 20.1% |
| CC(C)OC(=O)Nc1ccc2nc(-c3cscn3)[nH]c2c1 | -0.783% |
| CO[C@H]1C=CO[C@@]2(C)Oc3c(C)c(O)c4c(O)c(cc(O)c4c3C2=O)NC(=O)/C(C)=C\C=C/[C@H](C)[C@H](O)[C@@H](C)[C@@H](O)[C@@H](C)[C@H](OC(C)=O)[C@@H]1C | -6.86% |
| COc1ccc(/C=C/C(=O)O)cc1 | -1.23% |
| Cc1ccccn1 | 2.7% |
| CC(C)[C@H](N)C(=O)OCC(CO)OCn1cnc2c(=O)[nH]c(N)nc21 (some centres not stated) | -1.87% |
| CCCCCCCCCc1ccc(OCCOCCO)cc1 | -0.96% |

| Structure (SMILES) | max response |
| --- | --- |
| CC[C@H](CC[C@@H](C)[C@H]1CC[C@H]2[C@@H]3CC=C4C[C@@H](O)CC[C@]4(C)[C@H]3CC[C@]12C)C(C)C | 14.2% |
| O=C[C@H](O)[C@@H](O)[C@@H](O)[C@H](O)CO | -6.65% |
| CC[C@H]1NC(=O)[C@@H](NC(=O)c2ncccc2O)[C@@H](C)OC(=O)[C@H](c2ccccc2)NC(=O)[C@@H]2CC(=O)CCN2C(=O)[C@H](Cc2ccccc2)N(C)C(=O)[C@@H]2CCCN2C1=O | 3.22% |
| CC(C)(O/N=C(\C(=O)N[C@@H]1C(=O)N2C(C(=O)[O-])=C(C[n+]3ccccc3)CS[C@H]12)c1csc(N)n1)C(=O)O | 20.4% |
| CCCOc1cc(N)ccc1C(=O)OCCN(CC)CC | -20.2% |
| NC(=O)[C@H]1O[C@@H](O)[C@H](O)[C@@H](O)[C@@H]1O | -1.37% |
| C=CCN1CCCC1CNC(=O)c1cc(S(N)(=O)=O)cc(OC)c1OC (configuration not stated) | -2.17% |
| CC/C=C\C/C=C\C/C=C\C/C=C\C/C=C\C/C=C\CCC(=O)O | -1.97% |
| CCCC1C(=O)N2C(N(C)C)=Nc3ccc(C)cc3N2C1=O (configuration not stated) | 6.87% |
| Nc1nc(/C(=C/CC(=O)O)C(=O)N[C@@H]2C(=O)N3C(C(=O)O)=CCS[C@H]23)cs1 | -2.9% |
| C=C[C@]1(C)C[C@@H](OC(=O)CSCCN(CC)CC)[C@]2(C)[C@H](C)CC[C@]3(CCC(=O)[C@H]32)[C@@H](C)[C@@H]1O | -4.45% |
| O=C(O)CCCC/C=C(\c1ccccc1)c1cccnc1 | 0.181% |
| CNC(=O)OCc1cccc(COC(=O)NC)n1 | 8.67% |
| CCCCCCCCCC(=O)NO | -1.94% and 4.66% |
| O=C(NNCNNC(=O)c1ccncc1)c1ccncc1 | 16.9% |
| FC(F)(F)COCC(F)(F)F | 3.82% |
